Screening data: PubChem, National Center for Advancing Translational Sciences (NCATS)
An excerpt weighted towards active compounds, which were near 1.7% of everything screened.
KCNH2 3.1 block: blocks the human KCNH2 3.1 channel isoform; U2OS KCNH2 3.1, thallium flux FluxOr; hits give low values; activity change, % (tested at about 1.8 µM); actives 0.95% (n = 340,000);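 active means maximum activity change below -70%; inconclusive means maximum activity change from -70% to -50%; inactive means maximum activity change above -50%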;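 further: thallium influx rate constant from kinetic fluorescence after stimulation buffer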
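Virally transduced U2OS (3.1 isoform, 4 h infection in dark at RT) → overnight 37 C → FluxOr + Red40 in HBSS/HEPES, 45 min → stimulation buffer, 2 min kinetic read → rate constant vs DMSO controls.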
FBPA coupling cs: coupling enzyme interference in Giardia aldolase counter-screen; actives 0.67% (n = 290,000); AID 2472; coupling enzyme system counterscreen, AmpLite Red fluorescence; activity change, negative = inhibition, % at 58.2 µM, hits read low; in the data active means activity change below about -30%
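Counterscreen lacking aldolase: glyceraldehyde-3-phosphate coupling-enzyme reagent preincubated 10 min at RT with compound (at 57.5 uM final), then substrate/coupling system with AmpLite Red added; fluorescence read at 525/598 nm after 20 min RT.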
USP1 inh: inhibitors of human USP1/UAF1 deubiquitinase; O94782; recombinant USP1/UAF1, Ub-Rhodamine cleavage fluorescence; Potency, µM (titrated, usually from 57.1 µM), for the others: top-dose activity change, negative = inhibition, hits mostly inhibitors; actives 0.23% (n = 390,000); AID 743255; active means well fitted inhibition curve with a large enough effect; inconclusive means small, poorly fitted or top-dose-only effect; inactive means no such curve, though single readings can be large or run the other way; further: potency means the concentration at half of the fitted maximal effect; nearly all actives have a fitted effect of over 60% in size
Target sequence (O94782 whole entry, looked up): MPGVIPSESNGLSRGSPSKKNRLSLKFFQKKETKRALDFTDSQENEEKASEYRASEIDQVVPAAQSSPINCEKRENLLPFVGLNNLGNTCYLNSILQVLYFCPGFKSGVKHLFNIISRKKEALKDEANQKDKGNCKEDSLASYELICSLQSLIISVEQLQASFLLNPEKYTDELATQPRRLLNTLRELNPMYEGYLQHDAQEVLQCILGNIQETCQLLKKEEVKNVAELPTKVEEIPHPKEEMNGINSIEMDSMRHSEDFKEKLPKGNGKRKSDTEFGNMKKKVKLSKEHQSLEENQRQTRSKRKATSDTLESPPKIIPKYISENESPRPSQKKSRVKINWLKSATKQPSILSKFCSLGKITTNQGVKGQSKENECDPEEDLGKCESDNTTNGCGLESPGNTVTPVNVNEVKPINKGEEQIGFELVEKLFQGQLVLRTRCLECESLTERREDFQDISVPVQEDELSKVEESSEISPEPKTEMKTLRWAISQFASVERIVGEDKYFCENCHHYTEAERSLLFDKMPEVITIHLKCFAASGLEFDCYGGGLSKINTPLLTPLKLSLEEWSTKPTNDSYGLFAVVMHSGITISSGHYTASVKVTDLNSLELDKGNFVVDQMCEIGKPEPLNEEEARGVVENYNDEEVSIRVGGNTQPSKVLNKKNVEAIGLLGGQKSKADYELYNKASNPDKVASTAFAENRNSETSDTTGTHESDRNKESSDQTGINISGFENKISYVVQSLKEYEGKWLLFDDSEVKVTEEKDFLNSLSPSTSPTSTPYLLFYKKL
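1 nM enzyme complex + cpd, 15 min RT; start with Ub-Rho 150nM final; kinetic fluorescence ex 480/em 540, 6 reads q60 s. Buffer 50mM HEPES pH 7.8, 0.5mM EDTA, 0.1 mg/ml BSA, 1mM TCEP, 0.01% Tween-20.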
KCNH2 WT inh: inhibitors of human wildtype KCNH2 potassium channel; Q12809; activity change, % at 1.84 µM; actives 0.37% (n = 340,000); U2OS, BacMam KCNH2, thallium flux FluxOr; hits give low values; AID 720551;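 active means maximum activity change below -70%; inconclusive means maximum activity change between -70% and -50%; inactive means maximum activity change above -50%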
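U2OS cells were transduced with wild-type KCNH2 virus (2.03 x 10^8 / mL) for 4 h at room temperature, then cultured overnight at 37 C. Thallium flux was read with FluxOr dye. Rate constants were normalized to DMSO controls.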
Giardia kill: kills Giardia lamblia. Giardia lamblia trophozoite viability. activity change, % at 7.66 µM, hits read low. actives 0.15% (n = 340,000); in the data active means activity change below about -80%; inconclusive means between about -30% and that limit;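 further: parasites exposed to compound for two days anaerobically before the ATP read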
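Trophozoite viability was measured as ATP-dependent luminescence, read 15-30 min after reagent addition. Before that, parasites at 100 cells/well were exposed to compounds for 48 h, anaerobically, at 37 deg C.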
The depositor's hits bear a star; i = inactive; ? = inconclusive; . = no result shown; + = active, no number; ! = not active in a repeat. On the % scale 0 is the no-effect control and ±100 the full control effect.

SMILES	KCNH2 3.1 block	FBPA coupling cs	USP1 inh	KCNH2 WT inh	Giardia kill
Cc1ncc(CO)c2c1OC(C)(C)OC2	15.6	8.3	-10.0%	-13.5	-8.1
Cc1cccc(OCCCC(=O)Nc2nnc(C3CCCO3)s2)c1C (configuration not stated)	-2.5	-0.5	-3.0%	3.4	15.1
O=C(CCN1CCN(C/C=C/c2ccccc2)CC1)Nc1ccccc1	-80.3*	2.6	-15.3%	-26.9	4.1
CCOc1ccc(CNC(=O)C2CCN(S(=O)(=O)N3CCCCC3)CC2)cc1	.	.	2.7%	.	.
CC1=CC2=NC(=O)/C(=C/c3coc4ccc(Cl)cc4c3=O)C(=N)N2O1	1.3	-2.6	28.2µM*	2.2	2.5
CCCCn1c(NC(C)=O)c(C#N)c2nc3ccccc3nc21	-7.0	-58.7*	-21.8%	0.5	-4.3
O=C(/C=C/c1ccc(O)c(O)c1)O[C@H](Cc1ccc(O)c(O)c1)C(=O)O	.	-35.1*	.	.	.
Cn1c(N2CCN(C(c3ccccc3)c3ccccc3)CC2)nc2ccccc21	-85.8*	-0.9	-12.9%	-48.3	6.0
Cc1c(C(=O)NC(C)c2ccncc2)oc2ccccc12 (configuration not stated)	-108.8*	0.6	-17.2%	-6.6	8.1
CN(C)NC(=S)Nc1ccc2nc(-c3ccccn3)c(-c3ccccn3)nc2c1	15.2	-17.2	-2.6%	1.3	-7.4
COc1ccc(C(=O)Oc2ccc(C(c3c(C)[nH][nH]c3=O)c3c(C)[nH][nH]c3=O)cc2OC)cc1	.	.	-21.4%	.	-10.4
Cc1ccc2c(c1)c(CC(NC(=O)c1ccccc1Oc1ccccc1)C(=O)O)cn2C(=O)OCc1ccccc1 (configuration not stated)	.	8.6	.	.	.
CCOC(=O)c1c(N2CCN(c3ccccc3)CC2)cc(C)nc1C	-97.5*	0.3	-7.8%	-48.3	-7.5
CCOC(=O)Cn1nnc(-c2ccc([N+](=O)[O-])cc2)n1	?	2.7	?	1.1	-6.1
Cc1ccc2c(c1)C(=C(C#N)C#N)C(=O)N2CCN1CCCCC1	3.9	-9.1	-8.7%	14.9	-4.6
CCn1c(SCC(=O)Nc2ccc(N3CCOCC3)cc2)nnc1-c1ccncc1	-75.7*	1.9	-18.9%	5.5	-1.9
Clc1ccc(CN2C3=NCCCN3c3ccccc32)c(Cl)c1	-93.8*	0.8	-19.9%	-1.2	15.2
COc1ccc(Cl)cc1NC(=O)CC(=O)Nc1cc(Cl)ccc1OC	0.3	1.1	-2.0%	-8.8	20.8
CCc1ccccc1NC(=O)Cn1c(=O)n(-c2ccc(C)cc2)c(=O)c2cc(OC)c(OC)cc21	.	.	-22.3%	.	.
O=C(C1CC1)N1c2ccccc2Sc2ccccc21	-82.8*	0.9	-13.5%	4.3	?
CCCOC(=O)C1=C(C)N(C)C(=O)NC1c1cc2c(cc1[N+](=O)[O-])OCO2 (configuration not stated)	-0.1	-12.3	-9.5%	1.6	8.0
NCCNCCN	.	-43.6*	.	.	.
COc1ccc(-c2nc(Cn3c(SCc4cccc(F)c4)nc4ccncc43)c(C)o2)cc1OC	-107.1*	0.0	-15.6%	-0.9	-3.1
O=C(Cc1ccc2c(c1)OCO2)NN=Cc1ccc([N+](=O)[O-])o1	-5.0	.	-1.8%	4.6	-102.4*
C=CCn1c(SCC(=O)Nc2ccc(OC)cc2)nnc1-c1cnccn1	4.1	.	-26.4%	-4.1	-0.1
SMILES	KCNH2 3.1 block	FBPA coupling cs	USP1 inh	KCNH2 WT inh	Giardia kill
O=C(Nc1cccc(-c2csc(Nc3ccc(Cl)cc3)n2)c1)c1cccc(C(F)(F)F)c1	-77.6*	-9.4	22.7%	-0.4	16.2
O=C(O)/C=C/c1ccc(O)c(O)c1	13.0	-30.4*!	-23.8%	-0.1	-13.5
COc1ccc(NC(=O)CSc2nc3nc(C)c(Cc4ccccc4Cl)c(C)n3n2)cc1OC	.	.	-16.3%	.	.
Cc1nc(-c2nc(-c3c(C(=O)NNC(=O)Nc4cccc(Cl)c4)noc3C)cs2)cs1	5.6	-2.3	-24.3%	-0.5	23.5
COc1ccc(NC(=O)c2c(NCc3ccc(C)o3)sc3c2CCCCC3)c(OC)c1	.	.	-16.3%	.	.
COc1ccc2[nH]c(-c3ccc(F)cc3F)cc(=O)c2c1	.	1.0	.	.	.
Cc1ccc(-n2c(-c3c(-c4ccccc4)noc3C)n[nH]c2=S)cc1	-187.5*	4.9	-4.9%	-25.3	-8.0
O=C(NCc1ccco1)c1ccc2c(c1)N(Cc1ccc(F)cc1)C(=O)c1ccccc1S2=O (configuration not stated)	.	.	-20.6%	.	.
Cn1cccc1/C=C1\CC(C(C)(C)C)C/C(=C\c2cccn2C)C1=O (configuration not stated)	0.3	-11.2	11.2µM*	1.2	-8.5
N=c1ncn(C2OC(CO)C(O)C2O)c2nc(Br)[nH]c12 (configuration not stated)	-167.9*	.	-19.3%	-227.8*	.
CCN(c1ccccc1)c1nnc(NC(=O)Nc2ccc(Br)c(C)c2)s1	.	.	-9.6%	.	.
CN1CCN(C(=O)c2cnn(-c3ccccc3)c2NC(=O)c2ccccc2)CC1	-7.9	1.3	-1.8%	3.9	-1.6
O=C(CC(O)c1ccncc1)c1ccccc1O (configuration not stated)	-18.7	.	-3.1%	-1.3	-3.6
Cc1ccc2c(CC(=O)Nc3ccc(S(=O)(=O)N4CCCCC4C)cc3)coc2c1 (configuration not stated)	.	.	-24.6%	.	.
Cc1nc(-c2nc(-c3c(C(=O)NNC(=O)Nc4ccccc4)noc3C)cs2)cs1	-93.8*	1.6	-5.8%	-77.3*	7.0
CC(C)Cn1c(=O)c2ccccc2n2c(CCC(=O)NCc3ccc(Cl)cc3)nnc12	.	.	-28.0%	.	.
CCC1NC(=S)NC(C)=C1C(=O)c1ccccc1 (configuration not stated)	-115.5*	4.7	-24.3%	2.5	-24.2
COc1ccc(NC(=O)CN(C)C(=O)c2cccc(NS(=O)(=O)c3ccc(Br)cc3)c2)cc1	-126.6*	.	-20.3%	-8.1	-10.3
Cc1ccc(CNC(=O)Cn2ccn(-c3ccc(F)cc3)c(=O)c2=O)cc1	.	.	-7.2%	.	.
O=S1(=O)N=C(N/N=C/c2ccccn2)c2ccccc21	-10.6	-32.1*	0.5%	-5.2	-3.0
CCOc1ccc(-c2ccc(SC)nn2)cc1	-7.3	1.1	-17.1%	10.2	-87.3*
COc1ccc(Cl)cc1NC(=O)c1cnc(SC)nc1-c1ccccc1	.	.	-12.9%	.	.
O=C(O)CC(c1ccccc1)N1C(=O)c2ccccc2C1=O (configuration not stated)	-75.7*	.	-9.4%	-1.0	-13.8
CCCC(=O)N1CCc2cc(OC)c(OC)cc2C1COc1ccc2c(C)cc(=O)oc2c1 (configuration not stated)	.	.	-14.2%	.	.
Cc1ccc(C(c2nnnn2Cc2ccccc2)N2CCN(Cc3ccccc3)CC2)cc1 (configuration not stated)	?	-0.1	-25.3%	-77.4*	4.2
O=C(COC(=O)C1CC2CCCC(C1)C2=O)Nc1ccc(F)c(Cl)c1 (configuration not stated)	-15.6	.	-22.0%	-11.6	11.4
